# Rab9 promoter act: Rab9 promoter activation | Huh7 Rab9 promoter-luciferase reporter, luminescence, 24 h | hit rate 2.8% among 320,000 | Potency, µM (highest dose often 9.22 µM), for inactives: at the top dose activation, negative = inhibition, hits mostly activators | AID 485297; also: % of control where 0% means no effect; nearly all actives have a fitted effect of over 60% in size
#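 Steps: seed 1500 Huh7 Rab9-luc cells per well, rest 2 h at 37 °C; add compound in DMSO; incubate 24 h; add luciferase reagent, 10 min ambient; read luminescence.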
# NPC1 promoter act: activates the NPC1 promoter; Huh7 NPC1 promoter luciferase reporter, 24 h; hit rate 2.4% among 320,000; Potency, µM (titrated, usually from 9.22 µM), for the others: at the top dose activation, actives largely listed as activators; AID 485313; also: % of control where 0% means no effect; nearly all actives have a fitted effect of over 60% in size
#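 Luciferase expression driven by the NPC1 promoter was measured in stably transfected Huh7 cells after a 24 h compound incubation, using a luciferase reagent and a luminescence read.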
# FLuc counter: inhibits or activates purified firefly luciferase, miR-21 counter-screen. P08659. purified FLuc, Km substrates, luminescence inhibition. Potency, µM (highest dose often 57.5 µM), for the others: at the highest dose activity change, negative = inhibition, usual class: inhibitors. hit rate 6.9% among 360,000;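 also: plate controls were vehicle for no effect and reference inhibitor for full effect; nearly all actives have a fitted effect of over 55% in size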
# Target sequence (P08659 whole entry, looked up): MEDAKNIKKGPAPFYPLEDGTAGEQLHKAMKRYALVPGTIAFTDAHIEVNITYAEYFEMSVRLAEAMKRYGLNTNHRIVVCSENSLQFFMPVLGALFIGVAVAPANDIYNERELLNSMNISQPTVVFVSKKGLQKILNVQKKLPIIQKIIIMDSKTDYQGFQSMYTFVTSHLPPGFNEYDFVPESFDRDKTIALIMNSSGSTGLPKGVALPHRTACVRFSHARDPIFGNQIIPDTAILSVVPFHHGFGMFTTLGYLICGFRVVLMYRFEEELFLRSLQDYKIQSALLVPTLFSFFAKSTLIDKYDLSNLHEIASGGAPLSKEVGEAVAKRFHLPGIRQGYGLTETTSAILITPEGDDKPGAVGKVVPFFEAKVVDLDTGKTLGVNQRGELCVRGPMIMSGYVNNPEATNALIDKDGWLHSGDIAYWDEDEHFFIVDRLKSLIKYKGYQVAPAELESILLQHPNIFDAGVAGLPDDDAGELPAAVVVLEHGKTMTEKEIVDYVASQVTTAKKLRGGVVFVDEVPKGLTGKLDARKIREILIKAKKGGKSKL
#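 Purified P. pyralis luciferase (10nM final) with 10uM D-luciferin and 10uM ATP (Km levels) in 50mM Tris acetate pH 7.5, 10mM Mg acetate, 0.01% Tween-20, 0.05% BSA; qHTS 6-point titration, ~60 µM downward; luminescence read.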
# SMN2 splice enh: enhancers of SMN2 splice variant expression; HEK293 SMN2-luciferase splicing reporter, luminescence, 30-36 h; Potency, µM (doses to about 46.1 µM), without a hit: at the highest dose activity change, positive = activation, most hits filed as activators; hit rate 2.8% among 210,000; AID 1458; also: % of control where 0% means no effect; nearly all actives have a fitted effect of over 55% in size
#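 HEK293 cells carry an SMN2 […]–luciferase reporter in which exon 7 inclusion puts luciferase in frame. Cells were plated 10-12 h before compound addition, then incubated 30-36 h at 37C. ONE-Glo luminescence was read; sodium butyrate at 4.5 mM final served as control.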
# ELG1 repair inh: inhibitors of ELG1-dependent DNA repair in HEK293T cells | hit rate 2.3% among 330,000 | Potency, µM (series often up to 46.1 µM), without a hit: at the highest dose activity change, negative = inhibition, most hits filed as inhibitors | AID 504467 | HEK293T ELG1-luciferase reporter, luminescence, 16 h; DNA damage induced by 5-fluorouridine; also: % is scaled to controls: 0 for no effect and ±100 for the full control effect; nearly all actives have a fitted effect of over 55% in size
#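 Luminescence from the luciferase reporter, measured 30 min after ONE-Glo reagent at room temperature, was the read-out. Beforehand, 2,000 cells per well were exposed for 16 hr at 37 °C to 5-fluorouridine together with compound or vehicle.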
# ELG1 genotoxic: inducers of genotoxicity in HEK293T ELG1-luciferase cells | HEK293T ELG1-luciferase reporter, luminescence, 16 h | Potency, µM (doses to about 46 µM), for the others: top-dose activity change, positive = activation, hits mostly activators | hit rate 1.3% among 330,000 | AID 504466; also: % of control where 0% means no effect; nearly all actives have a fitted effect of over 60% in size
#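 Step 1: seed 2,000 HEK293T ELG1-luciferase cells per well. Step 2: add compound or DMSO, incubate 16 hr at 37 °C. Step 3: ONE-Glo, 30 min at room temperature, read luminescence.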
# * hit, by the source's call; ? = inconclusive; · = not tested or not shown; [ ] = another dose, or the depositor's remark. Shown are actives, neighbours in structure and some others; about 9.2% of the full set was active somewhere. Calls follow the shape of the dose curve; as a rule, active = well fitted curve in the direction sought with a large enough effect; inconclusive = small, poorly fitted or top-dose-only effect, or another doubt; inactive = no such curve, though single readings can be large; an effect the other way counts as inactive or inconclusive. Potency is read from the fitted curve at half-maximal effect.
SMILES,Rab9 promoter act,NPC1 promoter act,FLuc counter,SMN2 splice enh,ELG1 repair inh,ELG1 genotoxic
O=C(NCCc1ccccc1)c1cnc2ccccc2n1,1.41µM*,3.55µM*,8.49µM*,·,?,?
Nc1ccc2c(c1)C/C(=C/c1ccco1)C2=O,2µM*,2.82µM*,0.601µM*,?,?,20.6µM*
CCOC(=O)C1CCN(C2=NC(=O)/C(=C/c3ccc(Cl)cc3)S2)CC1,-2.1%,-1.8%,?,·,-8.5%,-1.7%
CCOc1ccc(-c2cc(C(=O)N3CCCC3)c3ccccc3n2)cc1,1.41µM*,3.55µM*,0.477µM*,·,?,?
Cc1ccc(C(C)C)c(OCC(=O)NNC(=O)CC2OC(=O)c3ccccc32)c1 (stereo unspecified),11.4%,9.4%,-16.5%,·,?,0.9%
O=C(COc1ccccc1F)Nc1ccccc1C(=O)OCc1cc(=O)n2nc(C3CC3)sc2n1,·,·,-19.2%,·,·,·
C/C(=N/Nc1ccccc1C(=O)O)c1cccs1,3.55µM*,?,19µM*,·,?,?
Cc1ccc(/C=N/Nc2ccc(Cl)nn2)cc1,3.16µM*,1.78µM*,?,·,?,?
CCOc1ccc(S(=O)(=O)N2CCN(C(=O)C3CC3C)CC2)cc1 (stereo unspecified),·,·,·,·,-7.7%,0.6%
Cc1ccc(C(=O)CCC(=O)O)cc1,-0.1%,4.0%,3.0%,-2.8%,0.0%,-1.8%
CCN(Cc1ccccc1)c1ccc(/C=C(\C#N)c2ccccn2)cc1,1.41µM*,3.55µM*,7.57µM*,·,?,?
CC(C)NC(=O)c1onc(CSc2ccccc2)c1C(=O)O,3.8%,6.0%,-16.4%,15.1%,-5.7%,1.2%
Cc1ccc(Nc2nc(COC(=O)C3CC3)cs2)cc1,3.16µM*,?,4.26µM*,?,?,?
COc1cccc(NC(=O)Nc2ccc3c(c2)N(C)C(=O)CS3)c1,-2.7%,0.1%,12µM*,14.0%,?,-11.7%
O=[N+]([O-])c1ccccc1/C=C/C=N/Nc1ccc(S(=O)(=O)Nc2ccc(Cl)cc2)cc1[N+](=O)[O-],-9.8%,-4.9%,-4.3%,?,?,-10.8%
CC(=O)c1sc(N/N=C\c2ccc(Br)cc2)nc1C,?,?,5.36µM*,?,?,?
Cc1cc(C)cc(NC(=O)C2CCN(S(=O)(=O)c3c(C)noc3/C=C/c3ccco3)CC2)c1,·,·,-2.2%,-4.7%,·,·
COc1ccc(-c2csc(NC(=O)Cc3ccccc3F)n2)cc1OC,-7.3%,-12.7%,?,·,16.4µM*,-24.4%
CCc1c(C)nc2c(Br)cccc2c1SCCC#N,-1.8%,-1.6%,-16.8%,-15.3%,-19.7%,-4.5%
O=C(/C=C/c1ccccc1)Nc1ccc(Br)cn1,1.41µM*,2.9%,?,11.2µM*,?,?
COc1ccc(CNC(=O)c2cc(COc3c(F)cccc3F)on2)cc1OC,-1.1%,-2.6%,-4.7%,·,?,-4.7%
Cc1nc2nc(SCc3c(F)cccc3Cl)nn2c(C)c1Cc1ccccc1,·,·,5.36µM*,·,·,·
CCOc1cccc2cc(C(=O)Nc3nccs3)c(=O)oc12,-1.1%,2.3%,2.39µM*,-2.8%,25.4%,0.2%
O=[N+]([O-])c1ccc(/C=N/Nc2nc(-c3ccccc3)c3cc(Br)ccc3n2)o1,11.3%,-4.4%,-4.4%,-25.8%,-13.8%,3.3%
N#Cc1c(NC(=O)c2ccncc2)sc2c1CCC2,18.1%,13.9%,13.5µM*,?,33.8%,19.8%
SMILES,Rab9 promoter act,NPC1 promoter act,FLuc counter,SMN2 splice enh,ELG1 repair inh,ELG1 genotoxic
CC(=O)Nc1ccc(CN2CCCCCCC2)cc1,0.9%,1.3%,-1.4%,11.9%,4.0%,1.1%
COc1ccc(CCC(=O)Nc2cc3c4c(c2)CCC(=O)N4CCC3)cc1,-8.2%,-4.2%,7.4%,·,14.8%,-1.3%
COc1ccc(/C=N/OCC(=O)OCC(=O)N(C)c2ccccc2)cc1,-2.4%,-2.8%,?,·,17.3%,-1.4%
O=C(CCN1C(=O)/C(=C/c2ccccc2)SC1=S)NCCCN1CCOCC1,-4.7%,-0.9%,4.6%,·,-15.5%,-9.9%
Cn1nc(C(=O)Nc2sc3c(c2C#N)CCCC3)ccc1=O,28.8%,16.9%,5.36µM*,-14.5%,?,?
Cc1cccc(Nc2ccccc2C(=O)O)c1C,0.7%,1.8%,?,-11.3%,3.5%,1.4%
NC(=O)c1cc(Cc2ccccc2)sc1NC(=O)c1ccco1,4.47µM*,3.55µM*,9.53µM*,15.8µM*,?,?
Cc1cccc(-n2c(C)cc(C(=O)NC3CCCCC3)c2C)c1,3.55µM*,?,21.3µM*,?,?,?
Cc1ccc(CN2c3ccccc3-c3nc(SCC(=O)Nc4c(C)cc(C)cc4C)ncc3S2(=O)=O)cc1,·,·,3.2%,·,·,·
Cc1cc(Cl)ccc1NC(=O)c1cc2ccccn2n1,·,·,4.78µM*,·,·,·
COc1ccc(OC)c(N=Cc2c(O)c3ccccc3oc2=O)c1,-2.4%,-4.5%,-10.1%,·,2.1%,1.1%
CC1=C(C(=O)Nc2c(C)cc(C)cc2C)C2(CCN(C(C)C)CC2)OC1=O,·,·,0.6%,·,·,·
O=C(NCc1ccc(Cl)cc1)c1n[nH]c([N+](=O)[O-])c1Cl,-10.5%,12.9%,21.3µM*,20.3%,?,?
CC(=O)c1ccc(NC(=O)c2ccc(CN3C(=O)CCn4nc(C)cc43)cc2)cc1,·,·,-13.6%,·,·,·
O=C(Cc1ccccc1)c1ccc2c(c1)OCCO2,2.82µM*,2.51µM*,8.49µM*,?,?,18.3µM*
CCOC(=O)c1cnc2c(-c3cccc(Br)c3)cnn2c1C,3.55µM*,3.16µM*,2.39µM*,·,?,?
C/C(=N\NC(=O)C12CCC(C)(C(=O)O1)C2(C)C)c1ccccc1O (stereo unspecified),-31.8%,-3.8%,-10.8%,·,20.6µM*,5.4%
CCc1ccc(NC(=O)c2cnn(-c3ccccc3)c2C2CCNCC2)cc1,6.0%,-5.0%,-4.0%,-3.7%,15.8%,-4.7%
Cc1cc(C(=O)Nc2nnc(C3CCCCC3)s2)no1,·,·,?,4.3%,·,·
CCOc1cc(/C=C2\C(=N)N3N=CSC3=NC2=O)ccc1OS(=O)(=O)c1ccccc1,-0.2%,1.1%,-19.0%,·,1.2%,-6.0%
COc1ccc(CCNC(=O)C2(c3cccs3)CCOCC2)cc1OC,·,·,-1.0%,·,·,·
Cc1cc(-n2c(C)cc(C(=O)COc3ccc(F)c(F)c3)c2C)no1,?,28.3%,16.9µM*,·,12.8%,8.9%
Cc1ccc(C(=O)O/N=C(\N)Cc2cccs2)c(Cl)c1,2µM*,1.58µM*,1.2µM*,·,?,2.06µM*
